Source: PubChem BioAssay (NCATS)
Results filed as inconclusive are left out. Active and inactive are the calls of the source. The call rests on the fitted dose curve; in most records, active means well fitted inhibition curve with a large enough effect; inconclusive means small, poorly fitted or top-dose-only effect; inactive means flat fitted curve, though single readings scatter.
On the % scale 0 is the no-effect control and ±100 the full control effect.

The molecules below were run on CRL-7250 (assay: Cytotoxic Profiling of Annotated Libraries Using Quantitative High-Throughput Screening (AID 1296008; further: nearly all actives have a fitted effect of over 60% in size)). Conditions: Five cell lines viability, CellTiter-Glo ATP luminescence, 48-72 h; max response: hits give low values.
How it was run: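 Cytotoxicity was measured as CellTiter-Glo ATP luminescence, read after 10 min at room temperature. Compound treatment of the cells lasted 48 or 72 hr at 37 degrees Celsius in a qHTS format.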
For `CC(C)CCCC(C)NCCC(C)C` (configuration not stated), the max response was -5.37% (inactive).
With `OCCc1ccccc1` the max response was 4.7% (inactive).
For `O=P(O)(O)OCC(O)CO` (configuration not stated), the max response was -2.69% (inactive).
For `CN1CC(=O)N2[C@H](c3ccc4c(c3)OCO4)c3[nH]c4ccccc4c3C[C@@H]2C1=O`, the max response was 3.82% (inactive).
For `C=CCNc1nc(NCC=C)nc(N2CCN(C(c3ccc(F)cc3)c3ccc(F)cc3)CC2)n1`, the max response was -3.37% (inactive).
In the case of `CCCCC(=O)OCC(=O)[C@H]1[C@H](C)C[C@H]2[C@@H]3C[C@H](F)C4=CC(=O)C=C[C@]4(C)[C@@]3(F)[C@@H](O)C[C@@]21C`, the max response is reported as -1.6% (inactive).
`COc1ccc2cc(C=O)ccc2c1` was tested, and the max response was 3.03% (inactive).
With `CN(C)CCN(Cc1ccsc1)c1ccccn1` the max response was -0.513% (inactive).
In the case of `NS(=O)(=O)c1cc(C(=O)NN2C[C@H]3[C@H]4CCC(C4)[C@H]3C2)ccc1Cl`, the outcome is reported as “inactive”.
In the case of `CC(CCc1ccc2c(c1)OCO2)NN` (configuration not stated), the max response is reported as -8.5% (inactive).
For `COC(=O)C1=CO[C@@H](O)[C@@H]2C(CO)=CC[C@H]12`, the max response was 0.169% (inactive).
For `COC(=O)c1cc(Cl)c(NC(C)=O)cc1OC`, the max response was 2.72% (inactive).
With `OC1(c2ccc(Cl)cc2)CCNCC1` the max response was -0.911% (inactive).
With `CC(=O)OCC(=O)[C@@]1(O)[C@H](OC(C)=O)C[C@H]2[C@@H]3CCC4=CC(=O)C=C[C@]4(C)[C@@]3(F)[C@@H](O)C[C@@]21C` the outcome was “inactive”.
For `Cc1ccc2c(Cl)cc(Cl)c(O)c2n1`, the max response was -1.98% (inactive).
For `CO[C@@H]1[C@@H](O[C@@H]2O[C@H](C)[C@@H](O[C@H]3C[C@@](C)(O)[C@@H](O)[C@H](C)O3)[C@H](N(C)C)[C@H]2O)[C@@H](CC=O)C[C@@H](C)[C@@H](O[C@@H]2CC[C@H](N(C)C)[C@@H](C)O2)/C=C/C=C/C[C@@H](C)OC(=O)C[C@H]1OC(C)=O`, the outcome was “inactive”.
In the case of `O=C(O)Cc1ccccc1Oc1ccc(Cl)cc1Cl`, the max response is reported as 1.12% (inactive).
For `CCCCC(CC)COC(=O)c1ccccc1C(=O)O` (configuration not stated), the max response was -9.5% (inactive).
For `[O-][n+]1cccc(/C(Cl)=N/OC[C@@H](O)CN2CCCCC2)c1`, the max response was 4.98% (inactive).
In the case of `CN(C)[C@@H]1C(=O)C(C(N)=O)=C(O)[C@@]2(O)C(=O)C3=C(O)c4c(O)cccc4C[C@H]3C[C@@H]12`, the max response is reported as -0.669% (inactive).
With `CCCCN(CCN(CCCC)C(=O)N1CCOCC1)C(=O)N1CCOCC1` the max response was -1.09% (inactive).
With `CC(C)(C)C(O)/C=C/c1ccc2c(c1)OCO2` (configuration not stated) the outcome was “inactive”.
